Screens from PubChem.
This is a sample that favours compounds with a hit; in the whole collection about 3.4% have one here.
Ecoli rRNA inh – inhibits bacterial ribosomal RNA function over humanized ribosomes; E. coli WT GFP vs humanized-ribosome RFP mutants, fluorescence, 24 h; hits give low values; DMSO median 0, no signal -100; GFP signal change (wild-type ribosome), % (no concentration beside the values); 350,000 compounds, 1.6% hits; AID 720706;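 active = significant combined selectivity score with lowered wild-type GFP, culture density cut under 30%, mutant RFP and density less affected; inactive = any of these conditions unmet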
PAX8 reporter – inhibitors of PAX8 transcriptional activity in RMG-I cells; 360,000 compounds, 1.2% hits; RMG-I TPO-luciferase reporter, SteadyGlo, 24 h; inhibition, % at 12.6 µM;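 active = mean replicate inhibition at least 60% with every replicate also reaching 60%; inconclusive = only one of the two criteria is met; inactive = mean below 60% and not all replicates reaching 60%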;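 note: luciferase light reporting Pax8 driven TPO promoter activity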
EWS-Fli inh – EWS/Fli transcriptional activity inhibition; AID 651661; 350,000 compounds, 0.67% hits; inhibition, % at 12.6 µM; A673 NR0B1-luciferase reporter, viability-normalised;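 active = mean inhibition of at least 50% after viability correction, with every replicate also passing that limit; inconclusive = mean reaches 50% but only one of two replicates passes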;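 note: firefly luciferase signal divided by Alamar Blue viability fluorescence both relative to DMSO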
SIRT5 inh – blocks human SIRT5 desuccinylation of peptide. Purified SirT5, succinyl-peptide AMC, trypsin-coupled fluorescence. inhibition, % at 15 µM. 330,000 compounds, 1.1% hits; in the data active = inhibition above about 15%; inconclusive = no clear call, values can overlap the other calls
Target sequence (Q9NXA8 whole entry, looked up): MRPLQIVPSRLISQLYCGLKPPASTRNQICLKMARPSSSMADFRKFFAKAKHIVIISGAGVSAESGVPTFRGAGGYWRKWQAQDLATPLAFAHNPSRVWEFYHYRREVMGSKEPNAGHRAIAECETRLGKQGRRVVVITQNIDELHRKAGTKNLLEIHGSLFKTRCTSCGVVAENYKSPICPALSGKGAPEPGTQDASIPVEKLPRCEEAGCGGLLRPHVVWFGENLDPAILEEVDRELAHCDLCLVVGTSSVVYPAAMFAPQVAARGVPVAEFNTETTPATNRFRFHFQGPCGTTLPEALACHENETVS
LGR2 inh – inhibitors of bursicon-induced Drosophila LGR2 receptor cAMP signaling; HEK293 LGR2, CRE-luciferase, bursicon-stimulated, 4 h; 380,000 compounds, 0.35% hits; inhibition, % at 9.99 µM; AID 720647;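 active = drop in luminescence signal, shown as inhibition above about 50% in the replicate tests, limit read from the data, passing the limit was not always enough; inconclusive = probably only some replicates passing the limit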;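 note: agonist challenge used bursicon conditioned medium at about half maximal strength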
PGC1a acetyl inh – lowers PGC1a acetylation signal in U2OS cells | AlphaScreen anti-acetyl-lysine; with virally co-expressed GCN5 acetyltransferase | inhibition, % at 15.6 µM | 350,000 compounds, 0.17% hits;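 active = every replicate shows inhibition of at least 40%; inconclusive = mean inhibition at least 40% but some replicate below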
A number is an active result; 0 = inactive; ? = inconclusive; - = not tested or not shown.

SMILES	Ecoli rRNA inh	PAX8 reporter	EWS-Fli inh	SIRT5 inh	LGR2 inh	PGC1a acetyl inh
CCCNC(=O)N1CCC2(CC1)CN(Cc1ccc(F)cc1)[C@@H](CO)c1[nH]c3cc(OC)ccc3c12	0	0	0	0	0	0
COCC(=O)N1CC2(CCN(C(=O)NC(C)C)CC2)c2c(n(C)c3cc(OC)ccc23)[C@H]1CO	0	-	0	-	0	0
COc1ccc(S(=O)(=O)N(C)C[C@H]2OCCCC[C@H](C)Oc3ccc(NS(=O)(=O)c4ccccc4)cc3C(=O)N([C@H](C)CO)C[C@H]2C)cc1	0	0	0	0	0	0
N#Cc1nc(COc2ccc(-c3ccccc3)cc2)oc1NCCCN1CCOCC1	-	-	-	-	-	0
C[C@@H]1CCCCO[C@H](CN(C)Cc2ccc3c(c2)OCO3)[C@H](C)CN([C@@H](C)CO)C(=O)c2cc(NC(=O)Nc3ccc(C(F)(F)F)cc3)ccc2O1	0	63	75	0	0	0
Cc1cc(N2C(=O)C(O)=C(C(=O)c3cc4ccccc4o3)C2c2ccc(Cl)cc2)no1 (stereo not given)	-24.2	0	-	0	0	0
COc1ccc2c3c([nH]c2c1)[C@H](CO)N(C(=O)C1CCCCC1)CC31CCN(Cc2nccs2)CC1	0	0	0	0	0	0
COc1cc(-c2cnc3c(NC=O)cc(-c4ccc(C)cc4)cn23)cc(OC)c1OC	0	90	0	-	0	0
Cc1[nH]c2ccccc2c1/C=N/NC(=O)c1cc(-c2ccccc2)n[nH]1	-23.2	0	0	0	0	0
Cc1cc2ncn(-c3ncccc3[N+](=O)[O-])c2cc1C	0	0	58.0	0	0	-
C[C@H](CO)N1C[C@H](C)[C@H](CN(C)C)Oc2cc(C#CCC3CCCC3)ccc2S1(=O)=O	0	-	0	0	0	0
COCCNC(C)C(=O)C12CC3CC(CC(C3)C1)C2 (stereo not given)	0	-	0	0	0	0
CC(C)NC(=O)Nc1ccc2c(c1)CC(=O)N([C@H](C)CO)C[C@H](C)[C@H](CN(C)S(=O)(=O)c1ccccc1)O2	0	0	-	0	0	0
Cc1cc(C(=O)Nc2sc3c(c2C#N)CCCC3)no1	-31	-	0	0	0	0
C=CCn1c(C)cc(C(=O)CSc2nc3ccccc3[nH]2)c1C	-	-	-	-	59.5	0
CCNC(=O)c1cc2c(c(-c3cccc(-c4cccnc4)c3)n1)[C@H](CCO)N(S(C)(=O)=O)C2	0	0	55	0	0	0
O=C(c1cnn(C(=O)c2ccco2)c1)c1cc(Cl)cc(Cl)c1O	-25	0	0	0	0	0
Nc1nc(CCl)nc(Nc2ccccc2)n1	0	88	0	0	0	-
Cc1cc(C(=O)COC(=O)c2ccccc2Br)c(C)n1CC1CCCO1 (stereo not given)	0	0	0	0	91.9	0
CCc1cc(/C(Cc2ccccn2)=N\O)c(O)cc1O	-32.7	-	0	0	0	0
O=C(CCN1C(=O)/C(=C/c2ccco2)SC1=S)Nc1ccc(C(=O)O)c(O)c1	0	0	0	50	0	-
Cc1ccc(S(=O)(=O)Nc2ccc3c(c2)C(=O)N([C@H](C)CO)C[C@@H](C)[C@H](CN(C)S(=O)(=O)c2ccc(C)cc2)OCCCC[C@H](C)O3)cc1	0	84	0	0	0	0
CC[C@H](C)[C@@H](C(=O)NCCCCCCCCCCC(=O)N1CCN(C(=O)OC(C)(C)C)CC1)n1cc(CCCCCNC(=O)OC(C)(C)C)nn1	0	63.0	0	-	0	-
O=C(C1=C[C@@H](c2csc3ccccc23)C[C@@H](OCCCCO)O1)N1CCCCCCC1	-	-	0	0	-	0
O=C(Nc1ccccc1)N1CCCCN2[C@@H](CO)[C@@H](c3ccc(C#Cc4ccccn4)cc3)[C@@H]2C1	0	0	0	0	0	0
SMILES	Ecoli rRNA inh	PAX8 reporter	EWS-Fli inh	SIRT5 inh	LGR2 inh	PGC1a acetyl inh
CCC(=O)NC[C@@H]1[C@@H](c2ccc(C3=CCCCC3)cc2)[C@@H](CO)N1C(=O)C1CC1	0	-	-	0	0	-
CCCC(=O)Nc1ccc2c(c1)C(=O)N(C)[C@@H]1CC[C@H](CC(=O)NCCc3ccncc3)O[C@@H]1CO2	0	0	0	0	0	0
O=C(N/N=C/C=C/c1ccccc1[N+](=O)[O-])c1cc(-c2ccccc2)n[nH]1	-34.3	0	0	0	0	-
CCOC(=O)c1ccc(N=c2sc(C(=O)OC)cc(=O)n2-c2ccc(C(=O)OCC)cc2)cc1	0	-	0	0	58	0
O=C(C[C@H]1C[C@@H]2c3cc(NC(=O)Nc4ccc(F)cc4)ccc3O[C@@H]2[C@@H](CO)O1)NC1CCCC1	0	-	-	-	-	-
CC1CCCCC12NC(=O)N(CC(=O)NCc1ccccc1)C2=O (stereo not given)	0	0	0	0	0	0
Cc1cc(C)c2[nH]c(C(=O)Nc3ccc4c(c3)OCO4)cc2c1	0	0	0	0	0	0
COc1cccc(CN2CCCCN3[C@@H](CO)[C@H](c4ccc(C#Cc5cccnc5)cc4)[C@@H]3C2)c1	-17.8	0	0	0	0	0
CCOC(=O)c1ccc(NC(=O)c2nc[nH]c2C(=O)NC)cc1	0	0	0	0	0	0
COc1ccccc1S(=O)(=O)N(C)C[C@@H]1Oc2cc(C#CCC(C)C)ccc2S(=O)(=O)N([C@H](C)CO)C[C@H]1C	0	-	0	28	0	0
O=C(CCc1ccc(S(=O)(=O)NCc2ccccc2)cc1)NCc1cccnc1	0	127.3	0	0	0	0
COc1cccc(CN2[C@H](CO)[C@@H](c3ccccc3)C23CN(C(=O)C2CCOCC2)C3)c1	0	-	0	0	0	0
C[C@@H]1CCCCO[C@H](CN(C)C(=O)Nc2ccc(F)cc2)[C@H](C)CN([C@@H](C)CO)C(=O)c2cc(NC(=O)Nc3ccc(C(F)(F)F)cc3)ccc2O1	0	0	0	0	0	0
Cc1ccc(Nc2nc(N)nc(CCl)n2)cc1	0	105	71	0	0	0
CCCC(=O)N1CCC2(CC1)CN(C(=O)c1ccc(F)cc1)[C@H](CO)c1[nH]c3cc(OC)ccc3c12	0	0	0	0	0	0
O=C(NCCNC(=O)c1ccccc1F)c1ccccn1	0	0	0	15.7	0	0
O=C(Nc1nccs1)C(F)(F)C(F)(F)C(F)(F)C(=O)Nc1nccs1	-27	0	0	0	0	0
C[C@H]1CN([C@@H](C)CO)C(=O)Cc2cc(NC(=O)CCCCCC(=O)Nc3ccccc3N)ccc2O[C@H]1CN(C)C(=O)Nc1cccc2ccccc12	0	0	0	0	0	0
O=C(N/N=C/C1CC=CCC1)c1ccc(Cl)cc1O (stereo not given)	-29	0	0	0	0	0
COc1cccc(-c2ccc([C@H]3[C@@H](CO)N(C(=O)c4ccccn4)[C@H]3C#N)cc2)c1	0	83	0	0	66	0
